Assay results reported in PubChem BioAssay AID1578 (Sanford-Burnham Center for Chemical Genomics, 2009).
The campaign covered roughly 290,000 compounds. About 3,000 (1%) were called active. This is one part of a sample in which actives are shown more often than they occur. No stated cut-off is given here; in the data, active means inhibition mostly above about 36% (no sharp cut-off); inactive means mostly below about 34%.

assay: NOD1 signaling inhibitors, primary screen, cell-based, luminescence, uHTS (AID 1578); conditions: NOD1-driven NF-kB luciferase reporter cells, at 4 µM, stronger effect = higher value;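 further: HEK-293T reporter cells stimulated with the NOD1 agonist gamma-tri-DAP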

inhibition, inactive:
O=[N+]([O-])c1ccccc1S(=O)(=O)c1ccccc1 -2.8%
COc1ccc(NC(=S)Nc2ccc(N)c([N+](=O)[O-])c2)cc1 -69.8%
COc1ccc(NC(=O)CCNS(=O)(=O)c2cccc3nsnc23)cc1 -14.3%
Cc1nnc(NC(=O)c2c(-c3ccccc3)noc2C)s1 -0.4%
CCOc1cccc(N2C(=O)CC(NCc3ccc(S(N)(=O)=O)cc3)C2=O)c1 (stereo not drawn) -9.2%
O=C(O)CCc1[nH]c2ccccc2c1Sc1ccccc1 2.8%
COc1ccc(NC(=O)Cc2nnc(SCC(=O)NC3CCCCC3C)n2C)cc1 (stereo not drawn) 17.2%
COC(=O)C1CCN(C(=O)/C(C)=C\c2ccccc2)CC1 -32.2%
Cc1ccc(/C=N/Nc2ccc3ccccc3n2)o1 25.7%
O=C(NCC(=O)N(c1cccc(F)c1)C(C(=O)NC1CCCC1)c1ccco1)c1ccco1 (stereo not drawn) -35.9%
COc1ccc(/C(N)=N/OC(=O)CC2CCCCC2)cc1OC -10.9%
COCCCn1c(SCC(=O)Nc2ccc(C(C)=O)cc2)nc2ccccc2c1=O -25.3%
Cc1nc2cc(CO)ccc2n1C -15.3%
COc1cccc(CC(=O)n2nc(N)c3cc4ccc(OC)cc4nc32)c1 3.9%
COc1ccccc1-n1nnnc1S(=O)(=O)Cc1ccc(Cl)cc1 102%
C/C=C(/C)C(=O)OC(C)(C)[C@@H]1Cc2c(ccc3ccc(=O)oc23)O1 -44.4%
CS(=O)(=O)Nc1nc2ccccc2[nH]1 -0.8%
Cc1cc(C)nc(N(C#N)Cc2ccccc2C)n1 -6.3%
COc1ccc(NC(=O)NCc2ccco2)cc1OC -24.4%
O=C(CN1CCN(Cc2ccccc2)CC1)Nc1ccc([N+](=O)[O-])cc1C(=O)Nc1ccccc1F -2.7%
COC(=O)c1c(NC(=O)C2CCC2)sc(C(=O)N(C)C)c1C -8.7%
CN=c1scc(-c2cccs2)n1/N=C/c1ccc(O)c(O)c1O -24.6%
CC(=O)c1ccc(NC(=O)c2cnsn2)cc1 44.1%
COc1ccc(CCNC(=O)CNC(=O)c2nn(-c3ccc(OC)c(OC)c3)c(=O)c3ccccc23)cc1OC -4.9%
O=C(CSc1nnc(NC(=O)C2CC2)s1)NCc1ccc(F)cc1 -10%
CSCC[C@H](N)C(=O)NCC1CCC(C(=O)Nc2ccc3c(c2)OCO3)CC1 (stereo partly drawn) -1.6%
CCc1nc(SCc2ccccc2C#N)n[nH]1 -30.4%
Cc1cc(CNC(=O)c2ccc(C)c([N+](=O)[O-])c2)c2ccccc2n1 26.1%
CCC(C)N1C(=O)CCC1C(=O)N1CCN(c2ccccc2F)CC1 (stereo not drawn) 2.8%
Nc1ccc(-c2nc3cc([N+](=O)[O-])ccc3o2)cc1 -15.4%
COc1ccc(CN2CCN(c3cccc(C)c3C)CC2)cc1OC 21.4%
CCOC(=O)NC(C(Cl)(Cl)Cl)S(=O)(=O)c1ccccc1 (stereo not drawn) 5%
CCOC(=O)N(NC(=O)C(O)(c1ccccc1)c1ccccc1)c1ccccc1 -25.2%
CN(CCO)c1cnccn1 -22.7%
CCCCN(c1ccccc1)c1ncnc2nc[nH]c12 36.9%
O=C(CCCn1c(=S)[nH]c2cc3c(cc2c1=O)OCO3)N1CCN(c2ccccc2)CC1 -1%
CCOC(=O)c1c(C)[nH]c(C(=O)CN2C(=O)NC(C)(CC(C)C)C2=O)c1C (stereo not drawn) -30.4%
COc1ccc(CC(=O)Nc2cccnc2)cc1 -8.6%
O=[N+]([O-])c1cccc(OCC(O)CN2CCN(S(=O)(=O)c3cc(Cl)ccc3Cl)CC2)c1 (stereo not drawn) 15.6%
CSc1ccc(C(=O)C2CCCN(S(=O)(=O)c3c(C)noc3C)C2)cc1 (stereo not drawn) -19.9%
O=C1NC(=O)/C(=C\c2ccc(O)cc2O)S1 -22.3%
COc1cc(/C=C2/CC/C(=C/c3ccc(O)c(OC)c3)C2=O)ccc1O 20.8%
CCc1nccn1Cc1cc(C=O)ccc1OC 15%
O=c1nc(SCc2c(F)cccc2Cl)nc(-c2ccc(Cl)cc2)[nH]1 9.8%
CC(C)CC(=O)N/N=C/c1c(N)n(C)c(=O)n(C)c1=O -7.7%
COc1cc(NS(=O)(=O)c2ccc(NC(=S)NC(=O)c3sc4cc(F)ccc4c3Cl)cc2)nc(OC)n1 47.7%
COc1ccc(Cc2nnc(NC(=O)C(C)(C)C)s2)cc1 -7.8%
CCc1nc(SCC(=O)N2CCC(Cc3ccccc3)CC2)c2c(=O)n(C)c(=O)n(C)c2n1 34%
Cc1ccccc1C1C(C#N)=C(N)N(N(C)C)C2=C1C(=O)CC(C)(C)C2 (stereo not drawn) -10.1%
O=C1c2ccccc2-c2c1cccc2C(=O)N1CCCCC1 -12.6%
CCCC1C(C#N)=C(N)Oc2n[nH]c(C(C)(C)C)c21 (stereo not drawn) -47.4%
O=C1CC(c2ccc(F)cc2)c2cc3c(cc2N1)CCC3 (stereo not drawn) 28.6%
COc1ccc(/C=C(\NC(=O)c2ccc(Cl)cc2)C(=O)NCCCn2ccnc2)cc1OC 18.2%
Cc1nc2cc(-c3ccccc3)[nH]n2c(=O)c1C -59.1%
O=C1c2ccccc2C(=O)N1CCCC(=O)N1CCCc2ccccc21 -23.6%
CN1CCN(c2ncnc3c2cnn3-c2ccc(Cl)cc2)CC1 -13.8%
CCc1oc2ccccc2c1C(=O)CCN1CCCCC1 39.5%
CC(CN1C(C)CCCC1C)OC(=O)c1ccc(Cl)cc1Cl (stereo not drawn) -14.9%
COc1cc(SC)ccc1C(=O)OC1CCOC1=O (stereo not drawn) 7.7%
Cc1cccn2c(=O)c3cc(S(=O)(=O)c4ccc(Br)cc4)c(=N)n(C4CCCC4)c3nc12 -42.6%
CCn1cc(C(=O)OCC(=O)c2cc(C)n(-c3ccccc3F)c2C)c(=O)c2ccc(C)nc21 10.8%
Cn1c(CCN2CCN(c3ccccn3)CC2)nc2cc(NC(=O)COc3ccc(Cl)cc3)ccc21 21%
O=C(Nc1cccc([N+](=O)[O-])c1)c1cc2ccccc2cc1O 17.3%
COc1ccc(C(=O)Nc2ccc3c(c2)C(=O)N(C)C3=O)cc1OC -3.5%
Fc1ccc(COc2ccc(-c3nnco3)cc2)cc1 -10.4%
O=C(CSc1nc2ccccc2[nH]1)N1CCN(c2ccccc2)CC1 -37.6%
c1ccc(OCc2nnc3sc(C4COc5ccccc5O4)nn23)cc1 (stereo not drawn) 1.5%
CC(=O)NCc1ccc(C(=O)CCl)cc1 -4%
CSc1cccc(NS(=O)(=O)c2ccccc2)c1 -20.4%
COCc1cc(NCc2ccc(Cl)cc2)nc(C)n1 21%
Cn1ccs/c1=N\C(=O)Nc1cccc(C(F)(F)F)c1 -21.9%
COc1cccc(CN(C)c2nc(-c3cccs3)nc3ccccc23)c1 7.9%
Cc1ccccc1-c1nsc(SCC(=O)c2ccc(Cl)cc2)n1 -4.8%
COc1ccccc1NC(=O)CCCN1C(=O)C(c2ccccc2)Oc2cccnc21 (stereo not drawn) -2.8%
COc1cccc(CNC(=O)C(C)n2nc(C)n3c(cc4occc43)c2=O)c1 (stereo not drawn) -11.7%
COc1cc2c(=O)n(CCC(=O)NCC3CCCO3)c(=O)n(CC(=O)Nc3ccc(C)c(C)c3)c2cc1OC (stereo not drawn) -11.3%
CCN(CC(=O)NCc1ccc(Cl)cc1)C(=O)/C=C/c1cccs1 -23.9%
Cc1ccc(S(=O)(=O)NC(CC(=O)O)c2cccs2)cc1 (stereo not drawn) -21.8%
CC(C)Cc1nnc(NC(=O)CCC(=O)NC2CCCc3ccccc32)s1 (stereo not drawn) -25.2%
CCN(CC)CCNC1=CC(=O)OC12CCCCC2 -19.3%
CCCCn1c(SCC(=O)Nc2cc(C(F)(F)F)ccc2Cl)nnc1C(CC)N(C)C (stereo not drawn) -47.6%
Cc1ccnc(NS(=O)(=O)c2ccc(NC(=O)c3cc(=O)c4ccccc4o3)cc2)n1 -0.9%

inhibition, active:
COc1ccc(OCc2cccc(C(=O)O)c2)cc1 102%
CCCCCCC1CC(=O)NC(=O)N1 (stereo not drawn) 45.3%
CC(C)N=C(NS(=O)(=O)c1ccccc1)C(Cl)(Cl)Cl 62.8%
Cc1c(CCC(=O)NCCCCCC(=O)O)c(=O)oc2cc3occ(-c4ccccc4)c3cc12 34.3%
Oc1ccc(/C=C/c2ccc3ccccc3n2)cc1 50.2%
Cn1c(N)c(C(=O)COC(=O)c2ccc(Cl)c(S(=O)(=O)N3CCCCC3)c2)c(=O)n(C)c1=O 64.3%
Cc1ccc(-c2cn(-c3ccccc3)c(=S)[nH]2)cc1C 23.4%
Cc1ccc(C(=O)c2cncc(Br)c2)cc1 48.9%
CC(CN1CCOCC1)OC(=O)c1ccc(C(C)(C)C)cc1 (stereo not drawn) 68.1%
CCOc1cc(NC(=O)CCl)c(OCC)cc1NC(=O)CCl 71.2%
C=CCOc1ccccc1CN(C(=O)CCl)c1ccc2c(c1)OCO2 64.3%
